The text below walks through data of PubChem BioAssay (Tox21).

The nature of assay [1]: Nuclear factor erythroid 2-related factor 2/antioxidant responsive element (Nrf2/ARE) small molecule agonists: qHTS cell viability counter screen in human keratinocytes (AID 1919968; active = well fitted curve in the direction sought with a large enough effect in the repeat runs; an effect the other way counts as inactive or inconclusive; also: nearly all actives have a fitted effect of over 55% in size; also: potency is read from the fitted curve at half-maximal effect). A digest of the protocol:
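Seed 1,500 KeratinoSens cells per well, then incubate 5 h at 37 C/5% CO2. Add compounds in DMSO and incubate 23 h. Add CellTiter-Fluor, wait 1 h and read fluorescence.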
A general note: In qHTS, concentration-response curves come from the screen itself.

A short description of assay [2]: Nuclear factor erythroid 2-related factor 2/antioxidant responsive element (Nrf2/ARE) small molecule agonists: luciferase reporter gene qHTS assay in human keratinocytes (AID 1919969). Also: nearly all actives have a fitted effect of over 35% in size. Background: In a reporter assay the amount or activity of a reporter protein is the signal.
Assay [3] has as its target Gonadotropin-releasing hormone receptor (Homo sapiens) (UniProt P30968). Description: Human gonadotropin-releasing hormone receptor (GnRHR) small molecule agonists, calcium flux assay in GnRHR-HEK293 cells (AID 1920063). Also: nearly all actives have a fitted effect of over 35% in size. A digest of the protocol: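 Cells: HEK293 stably expressing human GnRHR. Steps: overnight (18 h) culture, 1 h calcium dye loading at 37 C, compound addition, kinetic fluorescence read at 480/540 nm. Each compound tested at 15 concentrations in triplicate.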

Assay [4] deals with KiSS-1 receptor (Homo sapiens) (UniProt Q969F8). Description: Human kisspeptin (KISS1R) small molecule agonists, calcium flux assay in KISS1R-HEK293 cells (AID 1920064; active = well fitted curve in the direction sought with a large enough effect in the repeat runs; an effect the other way counts as inactive or inconclusive). A digest of the protocol: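 Cells plated and incubated 18 h; dye added, 1 h at 37 C; compounds in DMSO pinned in; signal read at 480/540 nm every second for 3 min. Each compound tested at 15 concentrations in triplicate.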
Chain of KiSS-1 receptor (Homo sapiens) (Q969F8 whole entry, looked up): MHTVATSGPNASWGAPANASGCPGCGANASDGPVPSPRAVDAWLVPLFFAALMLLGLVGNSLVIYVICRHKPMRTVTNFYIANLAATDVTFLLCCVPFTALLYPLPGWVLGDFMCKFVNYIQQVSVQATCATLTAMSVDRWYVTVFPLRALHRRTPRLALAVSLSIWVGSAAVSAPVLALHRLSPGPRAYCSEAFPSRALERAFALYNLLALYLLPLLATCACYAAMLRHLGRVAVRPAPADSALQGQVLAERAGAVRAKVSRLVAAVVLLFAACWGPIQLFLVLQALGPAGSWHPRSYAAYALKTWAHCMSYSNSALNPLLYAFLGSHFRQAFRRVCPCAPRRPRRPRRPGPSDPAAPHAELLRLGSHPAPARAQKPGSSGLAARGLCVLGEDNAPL

A short description of assay [5]: p53 small molecule agonists, cell-based qHTS assay with human liver microsomes (AID 1963577).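 Also: p53 response element beta-lactamase reporter cells with liver microsomes plus NADPH.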 The method in brief:
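With metabolic activation: human liver microsomes (0.5 mg/mL final) plus NADPH (0.5 mg/mL final) added alongside compounds to p53RE-bla cells; 16 h 37 C exposure; beta-lactamase read by LiveBLAzer fluorescence.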

The nature of assay [6]: p53 small molecule agonists, cell-based qHTS assay with rat liver microsomes (AID 1963578). The method in brief: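 Metabolic activation by rat liver microsomes and NADPH, each 0.5 mg/mL final, added right after compounds to p53RE-bla reporter cells (4,000/well, plated 5 h earlier). 16 h at 37 C, then LiveBLAzer substrate for 2 h at room temperature in the dark; fluorescence read-out.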

Assay [7] can be described thus: p53 small molecule agonists, cell-based qHTS assay with human liver microsomes: qHTS cell viability counter screen (AID 1963579). Also: nearly all actives have a fitted effect of over 45% in size. The method in brief:
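Metabolic activation used human liver microsomes and NADPH, both 0.5 mg/mL final, over 16 hours at 37 C on p53RE-bla cells (4,000/well). Cytotoxicity measured by CellTiter-Glo luminescence, 30 min at room temperature.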

A short description of assay [8]: p53 small molecule agonists, cell-based qHTS assay with rat liver microsomes: qHTS cell viability counter screen (AID 1963580). Also: nearly all actives have a fitted effect of over 45% in size. A digest of the protocol: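 Intracellular ATP, by CellTiter-Glo luminescence, defines viability. HCT-116 p53RE-bla cells, 4,000 per well, were compound-treated in the presence of rat liver microsomes and NADPH for 16 h at 37 C.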
Assay [9] is described as follows: p53 small molecule agonists, cell-based qHTS assay: qHTS cell viability counter screen (AID 1963581). Also: nearly all actives have a fitted effect of over 45% in size. The method in brief:
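Cells: HCT-116 with p53 response element-driven beta-lactamase. Treatment: 16 h, 37 C, compounds in DMSO. Read: CellTiter-Glo luminescence after 30 min RT.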

Assay [10] in a line: p53 small molecule agonists, cell-based qHTS assay (AID 1963582; active = well fitted activation curve with a large enough effect in the signal ratio in the repeat runs, not every such curve was filed as active; the % refers to the signal ratio). A digest of the protocol:
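Quantitative HTS in p53RE-bla cells: after a 5 h settling period, compounds delivered in DMSO were left on cells for 16 h at 37 C, and reporter induction was measured as fluorescence following 2 h substrate loading.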

Assay [11] addresses 5-hydroxytryptamine receptor 2A (Homo sapiens) (UniProt P28223). Description: 5-hydroxytryptamine receptor 2A (HTR2A) small molecule antagonists, cell-based qHTS assay (AID 1963586). Also: nearly all actives have a fitted effect of over 45% in size. A digest of the protocol:
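Antagonist-mode intracellular calcium assay: DOI (4 nM) added after 5 min compound pre-incubation at room temperature to dye-loaded HTR2A-CHO cells. Fluorescence followed for 3 min, sampled every second.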

Assay [12] has the same target. Description: 5-hydroxytryptamine receptor 2A (HTR2A) small molecule agonists, cell-based qHTS assay (AID 1963587). Also: nearly all actives have a fitted effect of over 30% in size. The method in brief:
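Kinetic calcium-flux fluorescence (2 min, 1 sec intervals) after compound addition in agonist mode. HTR2A-CHO cells were cultured 18 h, then dye-loaded 1 h at 37 C.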

Assay [13] concerns the target Muscarinic acetylcholine receptor M1 (Homo sapiens) (UniProt P11229). Description: Cholinergic receptor muscarinic 1 (CHRM1) small molecule antagonists, cell-based qHTS assay (AID 1963588). Also: nearly all actives have a fitted effect of over 40% in size. A digest of the protocol:
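CHRM1-CHO calcium-flux assay, antagonist mode. Cells were seeded 18 h, dye-loaded 1 h at 37 C and given compound for 5 min at RT, then acetylcholine was added at 50nM. FDSS fluorescence was read 3 min; 15 concentrations, three runs.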

Assay [14] has the same target. Description: Cholinergic receptor muscarinic 1 (CHRM1) small molecule agonists, cell-based qHTS assay (AID 1963589). Also: nearly all actives have a fitted effect of over 35% in size. A digest of the protocol: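 Agonist-mode qHTS in CHO cells stably carrying human muscarinic M1. Intracellular calcium is tracked by fluorescence every second after compound transfer; each compound runs at 15 concentrations in three independent runs.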

Assay [15] is described as follows: cAMP Responsive Elements (CRE) small molecule agonists, cell-based qHTS assay (AID 1963590). A digest of the protocol:
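Agonist mode qHTS in CRE-bla HEK 293T cells: compounds dosed from DMSO for 3 h at 37 C/5% CO2, followed by LiveBLAzer B/G FRET substrate for 2 h at room temperature.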

Assay [16] in a line: cAMP Responsive Elements (CRE) small molecule antagonists, cell-based qHTS assay (AID 1963591; active = well fitted inhibition curve with a large enough effect in the signal ratio in the repeat runs, not every such curve was filed as active; the % refers to the signal ratio). The method in brief:
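Antagonist mode: test compounds are co-incubated with the adenylyl cyclase activator NKH477 (0.25 uM final) on CRE-bla HEK293T cells for 3 h at 37 °C, followed by LiveBLAzer substrate loading.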

Assay [17] concerns the target Beta-2 adrenergic receptor (Homo sapiens) (UniProt P07550). Description: Adrenergic beta2 receptor (ADRB2) small molecule antagonists, cell-based qHTS assay (AID 1963592). Also: series mostly up to about 92 µM; nearly all actives have a fitted effect of over 50% in size. The method in brief:
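Cells (CHO, stable ADRB2 overexpression) incubated 18-20hr at 37C; compounds added from DMSO; agonist mix (1nM isoproterenol, 100uM IBMX, 25uM Ro-20-1724) added; 0.5hr RT; d2-cAMP and anti-cAMP-cryptate added; 1hr RT; 665/615 nm read.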

The target of assay [18] is D(2) dopamine receptor (Homo sapiens) (UniProt P14416). Description: Dopamine D2 receptor (DRD2) small molecule agonists, cell-based qHTS assay (AID 1963594). Also: nearly all actives have a fitted effect of over 35% in size. The method in brief:
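cAMP accumulation in DRD2-HEK293 cells measured by HTRF after 1 h detection; compounds added 10 min before NKH477 (200nM […]) forskolin-analogue stimulation, 30 min at room temperature, with Ro20-1724 present at 0.1 mM final.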

The target is the same in assay [19]. Description: Dopamine D2 receptor (DRD2) small molecule antagonists, cell-based qHTS assay (AID 1963595; active = well fitted inhibition curve with a large enough effect in the signal ratio in the repeat runs, with a control signal flat; the % refers to the signal ratio). A digest of the protocol:
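DRD2-HEK293; 0.1 mM Ro20-1724; cpd 10 min RT; NKH477 200 nM + quinpirole 12 nM, 30 min RT; HTRF cAMP (cAMP-d2/anti-cAMP cryptate), 665/620 nm ratio after 1 h.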

Assay [20] in a line: G protein-coupled receptor (GPCR) small molecule agonists, calcium flux assay: HEK293 wild type cell line counter screen (AID 1920065). The method in brief:
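Counter-screen of the Tox21 10K library for non-specific calcium release: dye-loaded cells received compounds in DMSO and were monitored by kinetic fluorescence (480/540 nm, 3 min). Fifteen concentrations, run in triplicate.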
In general terms: Calcium flux is commonly read through the fluorescence of an indicator in the cells.

Unmarked numbers belong to inactive results. Records with an inconclusive call do not appear. Calls of active or inactive are those of the source. Unless noted, calls follow the shape of the full dose curve.

Chain of 5-hydroxytryptamine receptor 2A (Homo sapiens) (P28223 whole entry, looked up): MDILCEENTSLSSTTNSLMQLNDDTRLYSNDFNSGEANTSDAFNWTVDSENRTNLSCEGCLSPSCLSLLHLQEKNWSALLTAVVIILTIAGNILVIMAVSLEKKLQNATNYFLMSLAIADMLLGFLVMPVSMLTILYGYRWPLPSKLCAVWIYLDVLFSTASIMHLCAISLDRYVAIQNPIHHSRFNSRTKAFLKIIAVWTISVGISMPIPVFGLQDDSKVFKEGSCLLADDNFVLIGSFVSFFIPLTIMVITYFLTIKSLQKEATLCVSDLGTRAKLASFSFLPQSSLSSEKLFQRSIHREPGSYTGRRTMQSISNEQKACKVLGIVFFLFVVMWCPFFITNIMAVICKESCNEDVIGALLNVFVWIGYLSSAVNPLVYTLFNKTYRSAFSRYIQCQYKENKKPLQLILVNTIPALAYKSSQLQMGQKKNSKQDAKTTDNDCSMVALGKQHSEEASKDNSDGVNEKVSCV
Chain of D(2) dopamine receptor (Homo sapiens) (P14416 whole entry, looked up): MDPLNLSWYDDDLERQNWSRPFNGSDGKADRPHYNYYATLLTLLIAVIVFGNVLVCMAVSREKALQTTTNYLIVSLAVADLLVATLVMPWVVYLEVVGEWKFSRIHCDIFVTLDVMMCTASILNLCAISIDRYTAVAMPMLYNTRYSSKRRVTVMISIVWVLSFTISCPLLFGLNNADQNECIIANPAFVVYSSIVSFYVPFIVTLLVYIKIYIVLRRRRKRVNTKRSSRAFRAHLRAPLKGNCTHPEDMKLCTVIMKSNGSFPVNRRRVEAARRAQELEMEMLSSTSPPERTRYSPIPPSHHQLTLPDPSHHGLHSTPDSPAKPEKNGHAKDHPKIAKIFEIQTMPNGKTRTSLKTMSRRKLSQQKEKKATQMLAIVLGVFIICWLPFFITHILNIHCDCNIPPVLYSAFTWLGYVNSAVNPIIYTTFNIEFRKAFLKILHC
Chain of Muscarinic acetylcholine receptor M1 (Homo sapiens) (P11229 whole entry, looked up): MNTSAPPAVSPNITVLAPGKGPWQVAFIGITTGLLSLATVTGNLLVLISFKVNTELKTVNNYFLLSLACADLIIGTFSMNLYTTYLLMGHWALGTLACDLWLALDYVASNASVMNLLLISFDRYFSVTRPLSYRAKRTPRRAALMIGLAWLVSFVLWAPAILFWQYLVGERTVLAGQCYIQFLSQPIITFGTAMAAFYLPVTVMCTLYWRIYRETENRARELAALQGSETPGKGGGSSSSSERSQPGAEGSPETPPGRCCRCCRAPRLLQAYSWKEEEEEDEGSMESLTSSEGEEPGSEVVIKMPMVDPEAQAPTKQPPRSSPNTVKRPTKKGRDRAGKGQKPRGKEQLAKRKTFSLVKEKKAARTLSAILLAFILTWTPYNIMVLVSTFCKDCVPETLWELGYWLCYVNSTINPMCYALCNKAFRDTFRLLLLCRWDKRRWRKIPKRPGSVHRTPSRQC
Chain of Beta-2 adrenergic receptor (Homo sapiens) (P07550 whole entry, looked up): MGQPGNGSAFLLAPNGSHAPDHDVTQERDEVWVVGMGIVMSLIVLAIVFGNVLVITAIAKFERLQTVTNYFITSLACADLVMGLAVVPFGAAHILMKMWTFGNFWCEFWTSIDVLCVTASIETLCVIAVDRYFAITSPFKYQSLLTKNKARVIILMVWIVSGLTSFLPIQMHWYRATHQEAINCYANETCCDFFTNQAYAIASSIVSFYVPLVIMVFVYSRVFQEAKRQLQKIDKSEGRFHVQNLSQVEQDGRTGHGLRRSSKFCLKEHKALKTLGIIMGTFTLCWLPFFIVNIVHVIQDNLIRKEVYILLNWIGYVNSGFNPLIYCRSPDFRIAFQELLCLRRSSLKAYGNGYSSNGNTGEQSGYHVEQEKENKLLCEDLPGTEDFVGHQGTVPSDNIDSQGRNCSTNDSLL
Chain of Gonadotropin-releasing hormone receptor (Homo sapiens) (P30968 whole entry, looked up): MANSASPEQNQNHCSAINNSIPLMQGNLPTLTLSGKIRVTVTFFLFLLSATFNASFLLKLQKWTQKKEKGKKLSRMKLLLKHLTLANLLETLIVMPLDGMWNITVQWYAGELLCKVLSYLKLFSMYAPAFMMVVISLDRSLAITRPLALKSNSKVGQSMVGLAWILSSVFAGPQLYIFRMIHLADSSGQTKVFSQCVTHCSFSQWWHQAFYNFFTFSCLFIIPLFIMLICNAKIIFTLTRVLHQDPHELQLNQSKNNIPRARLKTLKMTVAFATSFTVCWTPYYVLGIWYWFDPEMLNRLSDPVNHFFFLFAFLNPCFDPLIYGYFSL

Regarding `CCc1cccc(CC)c1N(COC)C(=O)CS(=O)(=O)O`, the Potency entry in assay [1], in assay [2], in assay [3], in [5], in assay [6] and in assay [7] was “inactive” each time. For the same compound, the Potency entry in [8], in assay [9], in [10], in [11], in assay [12] and in assay [13] was “inactive” in each case. In addition, the Potency entry in assay [14], in assay [15], in assay [16], in [17], in [18] and in assay [19] was “inactive” each time. In addition, in assay [4], the outcome was inactive.

For the compound `O=C1c2ccccc2C(=O)C1c1ccccc1`, the Potency entry in [1], in assay [2], in [3], in assay [6], in [8] and in [9] was “inactive” throughout. Also, the Potency result in assay [10], in assay [15], in [16], in assay [18] and in [19] was “inactive” in each case. Besides, the result in assay [4] and in [20] was inactive.

`CC(C)(c1cc(Br)c(OCCO)c(Br)c1)c1cc(Br)c(OCCO)c(Br)c1`: the Potency in [1] was 37.7 µM (active). Moreover, the Potency entry in assay [2], in [3], in assay [6], in assay [8], in assay [11] and in assay [12] was “inactive” each time. In addition, the Potency entry in assay [13], in assay [14], in [17], in assay [18] and in assay [19] was “inactive” in each case. The result in assay [4] and in [20] was inactive.

Consider `CC(C)(C)c1ccccc1`, for which the Potency entry in assay [1], in assay [2], in assay [3], in [6], in assay [8] and in [9] was “inactive” each time. Further, the Potency entry in assay [10], in assay [11], in [12], in assay [13], in assay [14] and in [15] was “inactive” each time. Besides, the Potency result in [16], in assay [17], in assay [18] and in assay [19] was “inactive” each time. Also, the result in assay [4] and in assay [20] was inactive.

With `COC(C)(C)CCCC(C)CC=O` (centres undefined), the Potency entry in assay [1], in [2], in assay [3], in assay [5], in [6] and in assay [7] was “inactive” each time. For the same compound, the Potency entry in assay [8], in [9], in assay [10], in assay [11], in assay [12] and in assay [14] was “inactive” in each case. For the same compound, the Potency result in [15], in [16], in assay [17], in assay [18] and in assay [19] was “inactive” each time. In [4], the outcome was inactive.

For `CCNC(=O)C(C)OC(=O)Nc1ccccc1` (centres undefined), the Potency result in [1], in assay [2], in [3], in assay [5], in assay [6] and in assay [7] was “inactive” throughout. Further, the Potency result in assay [8], in assay [9], in [10], in assay [11], in assay [12] and in [13] was “inactive” throughout. The Potency result in assay [14], in assay [15], in assay [16], in assay [18] and in [19] was “inactive” each time. Further, in [4], the result was inactive.

For the compound `OC[C@@H](O)C(O)[C@@H](O)CO` (some centres undefined), the Potency result in assay [1], in [2], in assay [3], in assay [5], in assay [6] and in [7] was “inactive” each time. Moreover, the Potency result in [8], in assay [9], in assay [10], in [11], in assay [12] and in assay [13] was “inactive” throughout. Moreover, the Potency entry in assay [14], in assay [15], in [16], in [17], in [18] and in assay [19] was “inactive” throughout. Further, in [4], the outcome was inactive.
